# The source made the active and inactive calls.
# Assays:
# [1] = A549 cell viability effects, profiling panel, calcein-AM fluorescence, 48 h, basal (AID 1162); settings: higher = more signal
# [2] = adipocyte viability effects, profiling panel, cell-based, 3T3-L1 adipocytes, calcein-AM fluorescence, 48 h, basal (AID 1163); settings: 3T3-L1 adipocytes viability, higher = more signal
# [3] = HepG2 cell viability effects, profiling panel, calcein-AM fluorescence, 48 h, basal (AID 1164); settings: higher = more signal
# [4] = MM1S cell viability effects, profiling panel, calcein-AM fluorescence, 48 h, basal (AID 1165); settings: higher = more signal;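 further: viability of MM1S multiple myeloma cells under basal unstimulated conditions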
# [5] = basal RPMI8226 viability, no added stimulus, profiling panel, cell-based, calcein-AM fluorescence, 48 h, PK04 Diversity Set (AID 1166); settings: RPMI8226 myeloma viability, higher = more signal;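 further: cells grown under basal conditions without added stimulus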
# [6] = basal HepG2 mitochondrial membrane potential changes, profiling panel, cell-based, JC-1 fluorescence, 24 h, 100 nL compound (AID 1167); settings: higher = more signal
# [7] = basal 3T3-L1 adipocyte mitochondrial potential changes, profiling panel, cell-based, JC-1 fluorescence, 3T3-L1 adipocytes, 24 h, 100 nL compound (AID 1168); settings: JC-1 mitochondrial fluorescence, higher = more signal, called active from +8 up or from −8 down
# [8] = basal RPMI8226 mitochondrial membrane potential changes, profiling panel, cell-based, JC-1 fluorescence, 24 h, 100 nL compound (AID 1169); settings: RPMI8226 myeloma, JC-1 mitochondrial potential fluorescence, higher = more signal
# [9] = basal MM1S mitochondrial membrane potential changes, profiling panel, cell-based, JC-1 fluorescence, 24 h, 100 nL compound (AID 1170); settings: higher = more signal
# [10] = A549 lung cancer cell viability effects, profiling panel, resazurin fluorescence, 24 h, PK04 Diversity Set (AID 1171); settings: higher = more signal, called active from +8 up or from −8 down
# Further: test concentration not given here.
Compound,z-score [1],z-score [2],z-score [3],z-score [4],z-score [5],z-score [6],z-score [7],z-score [8],z-score [9],z-score [10]
COCCOC(=O)N1C(=O)[C@@]2(c3cc(C#CC4=CCCCC4)ccc31)[C@H](C(N)=O)[C@H]1C(=O)O[C@H](c3ccccc3)[C@H](c3ccccc3)N1[C@@H]2c1ccc(O)cc1,0.282,0.326,0.581,-3.07,-4.54,-1.89,1.1 (inactive),-1.22,-0.992,-1.77 (inactive)
O=C1NC(=O)C2C1C=CC(C(O)c1ccc(-c3ccccc3)s1)N2Nc1ccc(Cl)cc1Cl (stereo not given),-1.95,-0.901,-2.13,-3.61,-3.05,-2.92,-1.08 (inactive),-0.983,-0.247,-1.65 (inactive)
C=CCNC(=O)[C@@H]1[C@H]2C(=O)O[C@H](c3ccccc3)[C@H](c3ccccc3)N2[C@H](c2ccc(OCCO)cc2)[C@@]12C(=O)N(C(=O)OCCOC)c1ccc(C#CCC(C(=O)OC)C(=O)OC)cc12,-0.906,0.445,-0.713,-1.85,-1.34,0.366,0.0731 (inactive),-0.799,-1.16,0.185 (inactive)
[N-]=[N+]=Nc1ccccc1C[C@]1(C(=O)N2CCCCC2)COC(c2ccc(OCCCO)cc2)=N1,-0.611,0.761,-0.328,-3.52,-4.33,-0.676,0.00722 (inactive),-1.3,-2.03,1.85 (inactive)
CCCCC(=C=CC[C@H](O)c1cccc(OCCO)c1)C[C@H](O)c1ccccn1,1.35,1.2,1.3,-0.497,1.43,1.17,-1.63 (inactive),0.0444,-1.1,2.05 (inactive)
CC(C)CNC(=O)[C@@]1(Cc2ccccc2I)c2ccccc2C(=O)N(Cc2ccccc2C(F)(F)F)[C@H]1c1ccc(CO)cc1,-0.942,-0.716,-0.0693,-0.722,-0.548,0.081,0.752 (inactive),-0.844,-0.167,-0.328 (inactive)
O=C1C2C=CC(C(O)c3ccc(F)cc3)N(Nc3ccc([N+](=O)[O-])cc3)C2C(=O)N1c1ccccc1 (stereo not given),-0.755,-0.376,0.679,-0.06,-0.313,-0.382,-0.287 (inactive),-0.403,-0.977,0.68 (inactive)
COC(=O)[C@@]1(Cc2ccc(F)cc2)[C@H]2c3cc(C(=O)N(C)C)n(Cc4ccc(C)o4)c3C[C@H]2CN1C(=O)c1ccccc1,0.0895,-0.333,0.625,-1.58,-2.03,0.0211,-1.72 (inactive),-0.847,-0.209,0.501 (inactive)
C#CCN1[C@H](/C=C/C2CC2)[C@H](Cc2ccccc2)OC(=O)[C@@H]1Cc1ccccc1,-0.627,0.0556,-0.0365,-2.65,-2.47,1.31,-0.0709 (inactive),-0.294,-0.719,2.37 (inactive)
CS(=O)(=O)CCOC(=O)C1=CC(CCCO)=CC(c2ccc(CN3CCCC3)cc2)N(Cc2cccc(OC(F)(F)F)c2)C=C1C(=O)OCCS(C)(=O)=O (stereo not given),0.75,0.309,1.81,-1.46,-0.697,3.78,-0.168 (inactive),-0.661,-0.935,0.516 (inactive)
[N-]=[N+]=NCc1ccccc1[C@@H]1OC(c2ccc(OCCCO)cc2)=N[C@]1(CCS(=O)(=O)c1ccccc1)C(=O)N1CCCCC1,1.26,-0.418,1.43,-0.504,-0.0169,-0.132,-0.159 (inactive),-0.653,-1.87,-0.182 (inactive)
C=CCC(OC(C)=O)[C@@H]1[C@@H](N(Cc2ccc(-c3ccccc3)cc2)C(=O)Cc2ccc(F)cc2)c2cc(OCCCO)ccc2N1C(=O)c1ccc2ccccc2c1 (stereo not given in full),0.444,0.0021,0.278,-0.895,-0.344,1.61,-0.413 (inactive),-0.192,0.769,0.799 (inactive)
O=C(O)[C@H](Cc1ccccc1)n1cc(-c2ccccc2)nn1,-0.757,-0.853,-0.177,0.269,-0.157,-0.601,-0.0821 (inactive),0.666,0.348,-0.143 (inactive)
CC[C@@H]1C=C(C(=O)O)[C@H](c2cccc3ccccc23)N1S(=O)(=O)c1ccc(C)cc1,-1.17,-0.101,0.338,-0.585,-0.392,-0.384,0.291 (inactive),1.17,-1.16,-0.376 (inactive)
CC(C)N1CC=CC23O[C@@H]4C=CCOC(=O)[C@@H]4[C@H]2C(=O)N(CCCCCO)[C@@H]3C1=O (stereo not given in full),0.522,1.45,-1.25,1.01,0.512,-0.448,-0.709 (inactive),0.565,-0.41,0.0829 (inactive)
COc1cc2c(cc1O)C=[N+](Cc1cc3c(cc1Br)OCO3)CC2,-0.103,0.626,-0.958,0.343,-0.109,-0.375,-0.935 (inactive),0.108,-0.374,-0.698 (inactive)
O=C1C2C=CC(C(O)C=Cc3ccc([N+](=O)[O-])cc3)N(Nc3ccccc3F)C2C(=O)N1c1ccccc1 (stereo not given),-0.212,-0.846,-0.0729,-1.45,-0.343,-1.33,-1.55 (inactive),-0.22,-1.54,0.0067 (inactive)
CC(c1ccccc1)C(O)C1C=CC2C(=O)N(c3ccccc3)C(=O)C2N1Nc1ccccc1 (stereo not given),-0.477,0.618,-0.645,-0.476,-0.823,-2.36,-0.266 (inactive),-0.814,-0.547,-1.15 (inactive)
CN1C(=O)C2C=CC(C(O)c3c(F)cccc3Cl)N(NC(=O)OC(C)(C)C)C2C1=O (stereo not given),-0.646,-0.204,-0.482,-0.208,-1.64,-1.25,-0.555 (inactive),-0.715,0.925,0.143 (inactive)
O=C1OCCC=C[C@H]2OC34C=CCN(c5ccc(Cl)cc5)C(=O)[C@H]3N(CCCO)C(=O)[C@@H]4C12 (stereo not given in full),0.0676,1.95,-0.517,0.435,-1.16,-0.00501,0.272 (inactive),-0.21,0.162,-0.797 (inactive)
CN(C)CCCC[C@@H]1NC(=O)[C@H]2C[C@@H](C(=O)NCCCCCN)[C@@H](c3cccc(OCCO)c3)N2C1=O,0.227,0.167,-0.42,-1.44,0.537,1.28,1.18 (inactive),0.51,1.26,0.123 (inactive)
COc1ccc(C#Cc2ccc3c(c2)[C@]2(C(=O)N3)[C@H](c3ccc(O)cc3)N3[C@H](c4ccccc4)[C@H](c4ccccc4)OC(=O)[C@H]3[C@@H]2C(=O)N2CCc3cc(OC)c(OC)cc3C2)cc1,-0.258,-0.817,-0.0752,-0.405,-2.87,-0.458,2.25 (inactive),-0.727,-0.418,-0.565 (inactive)
C=CC[C@]1(C(N)=O)COC(c2ccc(OCCCO)cc2)=N1,0.669,-0.793,0.0717,0.327,1.3,0.16,0.654 (inactive),0.702,-0.753,0.381 (inactive)
O=C1[C@H]2C=C(Br)[C@H](C[C@@H]2OCCCCCCO)[C@@]12CO2,-0.141,-0.572,-0.339,-1.04,0.206,-1.59,-0.253 (inactive),-0.601,-0.0629,-0.247 (inactive)
C=CC[C@]12N=C(c3ccc(OCCCO)cc3)O[C@H]1c1ccccc1N(CCS(=O)(=O)c1ccccc1)C2=O,0.289,0.839,0.324,-1.68,-0.916,0.134,1.73 (inactive),-1.01,-1.25,-1.02 (inactive)
CO[C@H]1O[C@H](CO)[C@@H](OC(=O)Nc2ccc(Oc3ccccc3)cc2)[C@H](OC(=O)Nc2ccc3c(c2)OCO3)[C@@H]1OC(=O)Nc1ccc2c(c1)OCO2,-0.882,-0.132,-0.845,-2.21,-1.74,-0.594,1.02 (inactive),-0.48,-0.751,-1.29 (inactive)
CCCCC(=C=CC[C@@H](O)c1ccc(CO)o1)CCO,1.48,-0.186,0.376,-0.277,0.275,0.761,0.618 (inactive),0.0267,0.321,1.28 (inactive)
O=C1OCC=C[C@H]2OC34C=CCN(Cn5nnc6ccccc65)C(=O)[C@H]3N(CCCCCO)C(=O)[C@@H]4[C@@H]12 (stereo not given in full),-0.382,0.188,-0.609,0.823,0.903,-0.0737,-0.135 (inactive),0.205,0.183,-0.301 (inactive)
O=C1NC(=O)C2C1C=CC(C(O)c1ccc(I)cc1)N2Nc1ccccn1 (stereo not given),-0.0915,-0.891,-0.145,-0.619,-0.566,-1.35,-0.47 (inactive),0.537,-0.0562,-0.107 (inactive)

# From PubChem BioAssay
